Compounds without any hit were thinned out: in the full panel of roughly 83,000, 20% have a hit.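 Plates (96-well) were seeded with cells, treated with compound at one concentration, and incubated for 48 hours before percent growth was determined.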 Calls of active or inactive are those of the source. Rule for the calls: active = growth percent below 10; inactive = the rest.
How the values were obtained:
Test in all cases: NCI-60 one-dose screen, 48 h (100 = growth as untreated, 0 = no growth, -100 = all killed)
Conditions in all cases: 10 µM unless noted
DU-145 prostate = system: DU-145 prostate
K-562 leukemia = system: K-562 leukemia
MALME-3M melanoma = system: MALME-3M melanoma
MDA-MB-231 breast = system: MDA-MB-231 breast
RXF 393 renal = system: RXF 393 renal
SF-268 CNS = system: SF-268 CNS
SF-295 CNS = system: SF-295 CNS
SF-539 CNS = system: SF-539 CNS
M14 melanoma = system: M14 melanoma

Measured: growth

O=C1NCC(c2cc3ccccc3[nH]c2=O)Nc2ccccc21 (stereo not given)
inactive: DU-145 prostate 111% | K-562 leukemia 90.2% | MALME-3M melanoma 96.8% | MDA-MB-231 breast 97.9% | RXF 393 renal 90.7% | SF-268 CNS 99.9% | SF-295 CNS 106% | SF-539 CNS 96.5% | M14 melanoma 101%

Nc1ccc(S(=O)(=O)c2ccc(Cl)cc2)cc1
inactive: DU-145 prostate 104% | K-562 leukemia 109% | MALME-3M melanoma 85.7% | MDA-MB-231 breast 92.3% | RXF 393 renal 113% | SF-268 CNS 96.8% | SF-295 CNS 98.2% | SF-539 CNS 86% | M14 melanoma 96.1%

O=C(Nc1ccc(F)c(Cl)c1)c1n[nH]c(=O)c2ccccc12
inactive: DU-145 prostate 131% | K-562 leukemia 99.8% | MALME-3M melanoma 125% | MDA-MB-231 breast 98.3% | SF-268 CNS 99.4% | SF-295 CNS 84.8% | SF-539 CNS 124% | M14 melanoma 115%
active: RXF 393 renal -29.4%

Cc1cc2c(C(C)C)c(O)c(O)c(C=NCCCCCCC(=O)O)c2c(O)c1-c1c(C)cc2c(C(C)C)c(O)c(O)c(C=NCCCCCCC(=O)O)c2c1O
inactive: DU-145 prostate 51.3% | K-562 leukemia 12.6% | MALME-3M melanoma 62.8% | MDA-MB-231 breast 39.2% | RXF 393 renal 34.2% | SF-268 CNS 36.2% | SF-295 CNS 11.9% | SF-539 CNS 23.1% | M14 melanoma 37%

CNC(=O)c1cc(Oc2ccc3c(c2)sc2nc(-c4ccc(Cl)cc4)cn23)ccn1
inactive: DU-145 prostate 96.3% | K-562 leukemia 85.8% | MALME-3M melanoma 72.7% | MDA-MB-231 breast 77% | RXF 393 renal 83.5% | SF-268 CNS 63.3% | SF-295 CNS 80.1% | SF-539 CNS 76% | M14 melanoma 94.7%

COc1ccc(/C=C(\C#N)c2ccc([N+](=O)[O-])cc2)c2ccccc12
inactive: DU-145 prostate 60.9% | K-562 leukemia 44.7% | MALME-3M melanoma 14.6% | MDA-MB-231 breast 45% | RXF 393 renal 58.3% | SF-268 CNS 39.8% | SF-295 CNS 70.7% | SF-539 CNS 49.4% | M14 melanoma 65.7%

CCN1C(=O)N[C@H]2[C@@H]3NC(=O)c4ccc(Cl)n4[C@@H]3C[C@]21O
active: DU-145 prostate 5.1% | K-562 leukemia 3.13% | MALME-3M melanoma -1.41% | MDA-MB-231 breast -3.51% | SF-268 CNS 5.4% | SF-295 CNS 0.996% | SF-539 CNS -33.5% | M14 melanoma -21.3%
inactive: RXF 393 renal 10.2%

Cc1ccc2c(c1)ncn2-c1ncnc2c1CC(C)c1ccccc1N2C (stereo not given)
active: K-562 leukemia 7.17% | SF-539 CNS 4.79%
inactive: DU-145 prostate 11.8% | MALME-3M melanoma 49.3% | MDA-MB-231 breast 26.9% | RXF 393 renal 72% | SF-268 CNS 19.9% | SF-295 CNS 13.3% | M14 melanoma 19.7%

O=S=Nc1ccc([N+](=O)[O-])cc1
inactive: DU-145 prostate 84.8% | K-562 leukemia 75.6% | MALME-3M melanoma 96.8% | MDA-MB-231 breast 95.4% | RXF 393 renal 111% | SF-268 CNS 91.8% | SF-295 CNS 98.9% | SF-539 CNS 95.4% | M14 melanoma 94%

CCCCOc1nc2c(C)cccc2cc1C1CNC(=O)c2ccccc2N1 (stereo not given)
inactive: DU-145 prostate 86% | K-562 leukemia 19% | MALME-3M melanoma 86.1% | MDA-MB-231 breast 65.3% | RXF 393 renal 78.3% | SF-268 CNS 66.9% | SF-295 CNS 52.5% | SF-539 CNS 68.3% | M14 melanoma 54.7%

Cc1ccc2nc(SCn3nnc4ccccc4c3=O)[nH]c2c1
inactive: DU-145 prostate 96.5% | K-562 leukemia 74.4% | MALME-3M melanoma 323% | MDA-MB-231 breast 97.9% | RXF 393 renal 117% | SF-268 CNS 111% | SF-295 CNS 109% | SF-539 CNS 86.4% | M14 melanoma 102%

O=[N+]([O-])c1c(S(=O)(=O)O)cc2cc(S(=O)(=O)O)ccc2c1[N+](=O)[O-]
inactive: DU-145 prostate 107% | K-562 leukemia 95.7% | MALME-3M melanoma 91% | MDA-MB-231 breast 99.7% | RXF 393 renal 109% | SF-268 CNS 99.5% | SF-295 CNS 105% | SF-539 CNS 98.4% | M14 melanoma 99.8%

O=C1Nc2cc(Cl)ccc2/C1=C/c1ccc(N2CCOCC2)s1
inactive: DU-145 prostate 110% | K-562 leukemia 98.5% | MALME-3M melanoma 96.5% | MDA-MB-231 breast 99% | RXF 393 renal 93.9% | SF-268 CNS 114% | SF-295 CNS 86.8% | SF-539 CNS 92.3% | M14 melanoma 111%

COc1cc(Br)c(OC)cc1Br
inactive: DU-145 prostate 106% | K-562 leukemia 104% | MALME-3M melanoma 75.4% | MDA-MB-231 breast 85.6% | RXF 393 renal 116% | SF-268 CNS 98.6% | SF-295 CNS 94.7% | SF-539 CNS 93.6% | M14 melanoma 91.5%

O=S(=O)(NCCCNc1cc(-c2cn(-c3ccccc3)nc2-c2cccc(O)c2)ccn1)c1cccc2ccccc12
inactive: DU-145 prostate 49.7% | RXF 393 renal 32.1% | SF-268 CNS 39.9% | SF-539 CNS 33.3% | M14 melanoma 28.2%
active: K-562 leukemia 1.39% | MALME-3M melanoma -1.89% | MDA-MB-231 breast 4.29% | SF-295 CNS -19.9%

Source: PubChem BioAssay (NCI)
